Most compounds without a hit are left out; they make up all but 1.2% or so of the library.
Platelet DG rel: modulates dense granule release in human platelets | inhibition, %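 (compounds screened at 7.5 µM in platelet-rich plasma)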 | human platelet-rich plasma, SFLLRN dense granule ATP release, luminescence | 300,000 compounds, 0.22% hits;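 active = mean replicate score, as percent of positive control, at or above 50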
SKN-1 inh: blocks SKN-1 activity in C. elegans; C. elegans VP596 Pgst-4::GFP/RFP ratio, acrylamide-induced, 24 h; inhibition, % at 21.8 µM; 360,000 compounds, 0.49% hits;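 active = interference check ratio from 0.5 to 1.5 plus GFP to RFP signal ratio inhibition reaching or exceeding a fixed threshold, cut at about 30% in these data, passing the limit was not always enough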
VLA-4 inh: inhibition in a human VLA-4 binding assay. VLA-4 expressing cells, ligand binding flow cytometry. P13612. inhibition, % (about 7 µM as worked out from the volumes in the protocol). 330,000 compounds, 0.2% hits; in the data active = inhibition above about 50%
Yeast superoxide: lowers age-related superoxide in aged yeast cells; superoxide response (% of plate mean), % at 10 µM; 330,000 compounds, 0.18% hits; AID 2690; S. cerevisiae aged cells, superoxide DHE fluorescence; active compounds read low;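 active = superoxide response under a set limit, about three screen SD below normal, cut at about 65% in these data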;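 note: yeast aged for seven days with compound at 30 °C before DHE staining; 100% = average MFI of all compound-treated wells on the plate with controls excluded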
ABCB6 inh 2: blocks the human ABCB6 transporter. Q9NP58. K562-ABCB6 porphyrin accumulation, flow cytometry, 1 h; active compounds read low. fluorescence ratio to DMSO, % at 10 µM. 360,000 compounds, 0.19% hits. AID 602162;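 active = fluorescence ratio to DMSO below 75%, the collection mean minus 3 SD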;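 note: signal is porphyrin accumulated inside mitochondria; 100% equals median channel fluorescence of DMSO control wells; lower ratio means ABCB6 inhibition with less porphyrin fluorescence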
Target sequence (Q9NP58 whole entry, looked up): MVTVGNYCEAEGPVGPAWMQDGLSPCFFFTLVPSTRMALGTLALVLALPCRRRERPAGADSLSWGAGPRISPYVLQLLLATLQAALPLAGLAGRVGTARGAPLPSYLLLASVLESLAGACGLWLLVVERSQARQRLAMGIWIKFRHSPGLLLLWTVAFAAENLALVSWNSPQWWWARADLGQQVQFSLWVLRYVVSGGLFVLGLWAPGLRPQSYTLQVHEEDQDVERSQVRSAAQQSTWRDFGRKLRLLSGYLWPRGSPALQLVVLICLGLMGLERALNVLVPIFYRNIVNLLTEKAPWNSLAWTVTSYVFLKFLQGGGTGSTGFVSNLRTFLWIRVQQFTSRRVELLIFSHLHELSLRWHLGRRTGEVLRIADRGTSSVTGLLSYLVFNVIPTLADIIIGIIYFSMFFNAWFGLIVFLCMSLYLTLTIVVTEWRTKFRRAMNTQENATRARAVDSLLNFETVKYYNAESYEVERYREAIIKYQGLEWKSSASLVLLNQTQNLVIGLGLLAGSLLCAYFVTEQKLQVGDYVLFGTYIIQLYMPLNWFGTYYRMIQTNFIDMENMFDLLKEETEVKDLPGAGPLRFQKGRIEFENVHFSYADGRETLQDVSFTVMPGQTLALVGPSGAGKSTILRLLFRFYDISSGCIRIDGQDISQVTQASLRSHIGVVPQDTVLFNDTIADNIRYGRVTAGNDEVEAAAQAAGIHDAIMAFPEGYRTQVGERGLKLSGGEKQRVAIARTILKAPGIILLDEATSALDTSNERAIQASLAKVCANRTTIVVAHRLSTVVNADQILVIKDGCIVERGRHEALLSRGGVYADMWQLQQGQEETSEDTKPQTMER
Starred values were filed as active, the others as inactive; . = no result shown.

SMILES	Platelet DG rel	SKN-1 inh	VLA-4 inh	Yeast superoxide	ABCB6 inh 2
COc1cccc(-c2oc3c(c2-c2ccc(OC)nc2)C(O)CCC3)c1 (stereo unspecified)	.	5.6	.	.	103.0
O=c1cc(-c2ccc(F)cc2)oc2ccccc12	7.9	52.9*	12.5	103.5	94.0
O=C(CCN1CCCCCC1)Nc1ccccc1F	-9.6	49.1*	9.0	95.7	94.0
COc1ccc(NC(=O)c2cc(S(=O)(=O)N3CCc4ccccc43)cn2C)cc1	97.9*	-11.5	11.5	102.7	97.0
CCn1nnnc1NC(=O)c1cccc(OC)c1	2.3	-0.9	8.8	103.8	96.0
Nc1ccc(N2CCN(C(=O)c3cccs3)CC2)cc1	-1.4	48.2*	9.6	88.7	131.0
Cn1c(=O)c(-c2ccccc2)nn2c3ccccc3nc12	-11.8	-2.2	-1.1	89.1	92.0
Brc1ccc(N=Nc2ccc3ccccc3n2)cc1	69.0*	30.4	-7.6	91.9	106.0
CC(=O)c1ccc(NC(=O)Cc2ccsc2)cc1	3.4	12.2	0.3	93.7	99.0
COc1ccccc1Cc1c(C2CCCCC2)nc2cc(C)c(Br)c(C)n12	.	7.1	.	.	126.0
O=C(Oc1cncc(Cl)c1)c1ccco1	6.9	39.2*	1.4	100.3	92.0
O=C(O)c1cc(-c2cccc3ccccc23)nc2ccccc12	-7.5	37.2*	0.0	116.8	94.0
CSC1=C(C#N)C(c2ccc(Cl)cc2)C2=C(CC(C)(C)CC2=O)N1 (stereo unspecified)	3.2	35.1*	-9.2	103.1	98.0
Cc1ccc(-c2nc(N/N=C/c3cccc([N+](=O)[O-])c3)c3ccccc3n2)cc1	16.0	14.9	-6.7	101.0	91.0
Cc1ccc(NC(=O)c2ccc3nc[nH]c3c2)nc1	7.5	-14.5	-1.3	106.4	93.0
Cc1cc2nc(-c3ccc(F)cc3)c(Cc3cccc(Cl)c3)n2c(C)c1Br	.	12.2	.	.	133.0
Clc1ccc(OCCCc2nc(-c3cccnc3)no2)c(Cl)c1	3.5	26.8	4.1	121.2	97.0
COc1cc(/C=N/NC(=O)c2ccccc2O)ccc1OCC(=O)Nc1ccccc1	-8.2	15.8	-3.6	95.9	96.0
CC(=O)Nc1ccc(C(=O)N2CCCC(c3cc(C(=O)NCc4cccnc4)no3)C2)cc1 (stereo unspecified)	.	17.1	.	.	80.0
CCOc1ccc(-c2cnc3ccccc3n2)cc1	8.8	35.2*	2.3	89.6	100.0
Clc1ccccc1Cn1nnc(-c2ccccc2)n1	14.7	11.0	-0.4	92.9	94.0
C/C(=N\N=c1/sc2ccccc2n1C)c1ccccn1	-2.6	36.4*	2.6	123.3	102.0
Cc1cc2c(cc1C)-n1nnnc1C(N1CCN(c3ccccn3)CC1)C(c1ccc3c(c1)OCO3)=N2 (stereo unspecified)	.	15.5	.	.	.
c1ccn2cc(-c3ccc4c(c3)OCCO4)nc2c1	41.7	37.7*	0.0	104.0	96.0
Clc1ccc(-c2csc(N3CCSCC3)n2)cc1	-0.9	49.5*	22.5	99.6	99.0
SMILES	Platelet DG rel	SKN-1 inh	VLA-4 inh	Yeast superoxide	ABCB6 inh 2
Cc1cc(NC(=O)c2ccco2)ccc1-n1cnnn1	-2.3	61.3*	28.1	101.2	100.0
CCc1nc2ccc(C(=O)Nc3cccc(OCC(=O)N(C)C)c3)cn2c1N(C)Cc1cc2ccccc2s1	.	5.7	.	.	93.0
COC(=O)c1ccc(S(=O)(=O)N2CCCCCC2)cc1	2.7	35.2*	-0.5	110.6	98.0
Cc1ccc(C(=O)NC(=S)NNC(=O)COc2ccc([N+](=O)[O-])cc2)cc1	-2.4	12.3	29.1	151.8	94.0
CC1(C(=O)NCc2ccccc2)CSCC(=O)N1C1CC1 (stereo unspecified)	.	-2.6	.	.	.
Cc1cc(=O)oc2cc(OCCCC[n+]3ccccc3)ccc12	0.1	2.7	10.8	70.7	98.0
Brc1ccc2nc(-c3ccccc3)c(Cc3ccsc3)n2c1	.	37.6*	.	.	109.0
COc1ccc(CC(=O)Nc2ccc(S(=O)(=O)Nc3ncccn3)cc2)cc1	-0.1	7.4	19.9	143.4	100.0
COC(=O)c1ccc([N+](=O)[O-])c(CS(=O)(=O)c2ccc(Cl)cc2)c1	1.2	-5.9	-8.4	79.1	99.0
COc1cccc(-c2cc(C(=O)Nc3nc4ccccc4s3)c3ccccc3n2)c1	-0.1	46.3*	9.2	108.2	96.0
O=c1c2ccccc2nnn1Cc1ccc(Br)cc1	7.1	36.1*	7.4	102.5	102.0
CCCCCOc1ccc(Br)cc1CSC(=N)N	1.1	2.9	.	.	98.0
C/C(=N/NC(=O)c1ccc(Cl)s1)c1ccc(NC(=O)COc2ccc(Cl)cc2)cc1	.	21.9	-10.4	94.7	53.0*
Fc1ccc(Cn2nnc(-c3ccc(CN4CCOCC4)cc3)n2)cc1	4.6	36.4*	0.0	77.8	95.0
O=C(Nc1ccc(Cl)cc1)Nc1ccc(S(=O)(=O)Nc2ncccn2)cc1	-0.1	5.3	22.6	117.2	102.0
COc1ccccc1C(=O)N1c2ccccc2Sc2ccccc21	-9.8	17.2	11.6	110.8	96.0
CN1CCN(C(=O)c2ccccc2N(Cc2ccccc2)S(C)(=O)=O)CC1	-8.6	40.3*	3.2	98.1	96.0
Cn1c(=O)oc2cc(S(=O)(=O)NC3CCN(Cc4ccccc4)CC3)ccc21	52.1*	20.5	-3.3	91.5	92.0
COc1cc(NC(=S)NCCCN2CCOCC2)cc(OC)c1	-13.2	6.3	4.2	101.0	62.0*
C=CCNc1nc2cc(-c3ccc(C(=O)N4CCOCC4)cc3)sc2c(=O)n1C	.	-5.1	.	.	97.0
Cc1nc(-c2cccc(NC(=O)c3ccco3)c2)cs1	-8.9	35.6*	11.5	95.7	100.0
O=C(NCc1ccco1)c1cccs1	9.4	4.5	14.9	107.6	101.0
COc1ccccc1C(=O)Nc1ccc2c(c1)CCCN2C(=O)c1ccccc1	53.7*	10.8	3.4	86.0	105.0
Cc1cccc(NC(=O)CCCNC(=O)c2ccc(Cl)cc2)n1	54.1*	-11.3	-12.9	93.9	99.0
COC(=O)[C@@H](Cc1ccccc1)NC(=O)Cn1cnc2c(SC)nc(N)nc21	.	-4.0	36.3	103.3	99.0
SMILES	Platelet DG rel	SKN-1 inh	VLA-4 inh	Yeast superoxide	ABCB6 inh 2
Cn1nc(C(=O)Nc2nc3ccc(S(C)(=O)=O)cc3s2)ccc1=O	53.0*	-14.5	2.4	95.3	86.0
Cc1oc(-c2ccccc2F)nc1CS(=O)(=O)CC(=O)N1CCc2ccccc21	.	0.3	8.6	67.0	102.0
CCn1c(O)c(N=Nc2ccc3ccccc3n2)c2ccccc21	16.0	17.6	-2.7	113.7	95.0
COc1ccc(CN2CCN(Cc3ccco3)CC2)cc1	4.4	40.5*	-0.7	81.2	92.0
COc1ccccc1N1CCN(C2C(=O)Nc3ccccc3-n3nnnc32)CC1 (stereo unspecified)	.	2.6	.	.	.
COC(=O)c1c2c(nc3ccccc13)CCC2	-5.7	41.2*	35.3	102.3	104.0
